The supplement of paper PMC11006884
The full data set covers some 6,500 targets. This sample favours those with a hit. About 2% of all pairs of compound and target were hits. Unmarked numbers belong to inactive results.

Compound: COC(=O)C#Cc1ccccc1 [methyl 3-phenylpropiolate]
Test: log2 ratio of iodoacetamide-alkyne labeling of the cysteine site, DMSO over compound (competition); higher = stronger covalent engagement of the cysteine by the compound, active = 1 or more
Settings: 500 µM; treatment time 1 h; system: HEK293T cell lysate
Method in brief: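 The log2 competition ratio per cysteine is defined as mean reporter intensity in control channels over mean reporter intensity in compound channels. Lysate from HEK293T cells (2 mg/mL) received electrophile (500 µM) or vehicle for 1 h at ambient temperature, followed by iodoacetamide alkyne for 1 h. Samples were clicked to sCIP-TMT reagents, pooled, trypsin-digested overnight at 37 °C, streptavidin-enriched, acid-eluted and run on Orbitrap Eclipse LC-MS/MS with FAIMS, with quantification in FragPipe. Three replicates with duplicate channels were used, and any cysteine quantified in only one replicate was excluded.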

Chain of UniProt O43491 (O43491 whole entry, looked up): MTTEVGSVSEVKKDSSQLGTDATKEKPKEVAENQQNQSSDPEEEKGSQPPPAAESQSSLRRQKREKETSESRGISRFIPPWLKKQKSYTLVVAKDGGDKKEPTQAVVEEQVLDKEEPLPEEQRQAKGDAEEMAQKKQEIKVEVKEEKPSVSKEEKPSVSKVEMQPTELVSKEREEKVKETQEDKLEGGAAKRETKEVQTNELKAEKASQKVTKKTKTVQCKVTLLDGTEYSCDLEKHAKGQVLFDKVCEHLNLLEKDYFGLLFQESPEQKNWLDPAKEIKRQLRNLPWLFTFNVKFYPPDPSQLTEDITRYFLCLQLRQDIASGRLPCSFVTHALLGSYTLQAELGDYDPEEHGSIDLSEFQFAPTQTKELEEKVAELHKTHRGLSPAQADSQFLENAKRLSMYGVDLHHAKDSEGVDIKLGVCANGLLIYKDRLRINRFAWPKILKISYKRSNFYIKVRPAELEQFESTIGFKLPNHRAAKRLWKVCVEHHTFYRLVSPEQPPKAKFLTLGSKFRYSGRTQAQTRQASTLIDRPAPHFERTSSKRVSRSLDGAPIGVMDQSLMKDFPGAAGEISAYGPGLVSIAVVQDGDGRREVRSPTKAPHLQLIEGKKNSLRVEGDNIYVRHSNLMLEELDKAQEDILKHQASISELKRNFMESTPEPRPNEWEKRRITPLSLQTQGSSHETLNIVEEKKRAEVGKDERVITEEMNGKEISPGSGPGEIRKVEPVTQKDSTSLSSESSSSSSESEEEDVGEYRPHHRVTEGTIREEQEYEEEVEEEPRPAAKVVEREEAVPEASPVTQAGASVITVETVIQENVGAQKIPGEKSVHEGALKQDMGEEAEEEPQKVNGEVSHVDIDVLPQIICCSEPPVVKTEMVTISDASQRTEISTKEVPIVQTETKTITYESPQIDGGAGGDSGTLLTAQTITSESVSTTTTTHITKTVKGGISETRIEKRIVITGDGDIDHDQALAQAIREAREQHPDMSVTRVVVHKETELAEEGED
Chain of UniProt O75449 (O75449 whole entry, looked up): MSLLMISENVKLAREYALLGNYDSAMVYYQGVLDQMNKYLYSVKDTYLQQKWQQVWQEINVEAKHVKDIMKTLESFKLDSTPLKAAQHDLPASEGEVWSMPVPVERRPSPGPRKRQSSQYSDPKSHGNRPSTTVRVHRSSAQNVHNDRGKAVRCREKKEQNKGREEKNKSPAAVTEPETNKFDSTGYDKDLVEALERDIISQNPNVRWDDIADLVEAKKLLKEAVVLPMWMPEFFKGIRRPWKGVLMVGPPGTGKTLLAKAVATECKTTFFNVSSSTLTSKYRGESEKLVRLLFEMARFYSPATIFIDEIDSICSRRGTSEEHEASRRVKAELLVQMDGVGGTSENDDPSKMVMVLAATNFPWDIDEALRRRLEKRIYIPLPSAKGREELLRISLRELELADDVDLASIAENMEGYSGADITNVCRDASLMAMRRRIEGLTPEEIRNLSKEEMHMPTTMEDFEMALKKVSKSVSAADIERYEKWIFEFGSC
Chain of UniProt O00571 (O00571 whole entry, looked up): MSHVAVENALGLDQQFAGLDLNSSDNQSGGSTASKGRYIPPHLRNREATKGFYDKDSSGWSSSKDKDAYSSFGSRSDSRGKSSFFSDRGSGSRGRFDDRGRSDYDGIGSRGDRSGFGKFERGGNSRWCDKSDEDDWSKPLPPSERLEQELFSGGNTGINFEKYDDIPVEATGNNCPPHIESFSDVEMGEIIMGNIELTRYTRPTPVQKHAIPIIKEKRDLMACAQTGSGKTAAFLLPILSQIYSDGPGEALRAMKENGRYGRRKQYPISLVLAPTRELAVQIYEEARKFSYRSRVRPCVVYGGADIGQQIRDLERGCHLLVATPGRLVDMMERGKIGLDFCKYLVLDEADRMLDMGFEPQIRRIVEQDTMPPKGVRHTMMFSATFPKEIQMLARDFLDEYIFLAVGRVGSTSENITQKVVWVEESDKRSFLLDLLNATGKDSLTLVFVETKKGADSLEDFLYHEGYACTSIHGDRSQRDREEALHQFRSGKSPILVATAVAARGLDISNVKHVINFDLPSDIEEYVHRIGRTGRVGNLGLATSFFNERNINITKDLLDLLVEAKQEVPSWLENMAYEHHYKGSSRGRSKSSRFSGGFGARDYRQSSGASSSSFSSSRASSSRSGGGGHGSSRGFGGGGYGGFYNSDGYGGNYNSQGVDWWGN
Chain of UniProt O43172 (O43172 whole entry, looked up): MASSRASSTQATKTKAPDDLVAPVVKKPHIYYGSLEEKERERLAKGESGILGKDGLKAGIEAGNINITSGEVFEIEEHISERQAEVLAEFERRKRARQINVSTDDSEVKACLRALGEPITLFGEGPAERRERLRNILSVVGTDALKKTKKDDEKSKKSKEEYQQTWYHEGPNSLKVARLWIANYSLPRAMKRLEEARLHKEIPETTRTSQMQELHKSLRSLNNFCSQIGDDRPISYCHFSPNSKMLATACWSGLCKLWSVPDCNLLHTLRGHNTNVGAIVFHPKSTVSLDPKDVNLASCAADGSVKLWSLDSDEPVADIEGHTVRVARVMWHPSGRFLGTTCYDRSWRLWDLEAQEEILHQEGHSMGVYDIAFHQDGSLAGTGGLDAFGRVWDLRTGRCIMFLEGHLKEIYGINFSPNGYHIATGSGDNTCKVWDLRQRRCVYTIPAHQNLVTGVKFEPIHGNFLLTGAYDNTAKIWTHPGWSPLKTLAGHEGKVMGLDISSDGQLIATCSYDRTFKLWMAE
Chain of UniProt O60551 (O60551 whole entry): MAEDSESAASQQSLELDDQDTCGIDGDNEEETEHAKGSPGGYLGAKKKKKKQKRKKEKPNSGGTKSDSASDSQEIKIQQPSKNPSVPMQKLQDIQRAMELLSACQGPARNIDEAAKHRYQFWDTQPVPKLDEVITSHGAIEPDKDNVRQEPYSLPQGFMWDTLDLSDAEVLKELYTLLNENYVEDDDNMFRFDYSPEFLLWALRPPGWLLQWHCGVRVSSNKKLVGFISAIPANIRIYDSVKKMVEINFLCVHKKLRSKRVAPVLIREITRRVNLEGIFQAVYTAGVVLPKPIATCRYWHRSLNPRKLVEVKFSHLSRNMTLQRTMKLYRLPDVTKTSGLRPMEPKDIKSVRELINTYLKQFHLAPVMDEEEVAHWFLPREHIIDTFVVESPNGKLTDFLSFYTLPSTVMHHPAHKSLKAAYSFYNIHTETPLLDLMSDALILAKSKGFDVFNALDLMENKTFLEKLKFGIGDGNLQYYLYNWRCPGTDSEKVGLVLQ
Chain of UniProt O75569 (O75569 whole entry): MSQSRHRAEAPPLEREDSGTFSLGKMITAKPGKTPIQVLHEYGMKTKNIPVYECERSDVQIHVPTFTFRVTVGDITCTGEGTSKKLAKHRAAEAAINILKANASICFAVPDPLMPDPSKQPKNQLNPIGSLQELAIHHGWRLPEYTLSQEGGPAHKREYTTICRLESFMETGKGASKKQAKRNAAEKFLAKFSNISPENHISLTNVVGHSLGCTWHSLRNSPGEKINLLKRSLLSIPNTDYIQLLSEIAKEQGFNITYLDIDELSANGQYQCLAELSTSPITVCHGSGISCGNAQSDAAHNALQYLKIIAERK
Chain of UniProt O43583 (O43583 whole entry, looked up): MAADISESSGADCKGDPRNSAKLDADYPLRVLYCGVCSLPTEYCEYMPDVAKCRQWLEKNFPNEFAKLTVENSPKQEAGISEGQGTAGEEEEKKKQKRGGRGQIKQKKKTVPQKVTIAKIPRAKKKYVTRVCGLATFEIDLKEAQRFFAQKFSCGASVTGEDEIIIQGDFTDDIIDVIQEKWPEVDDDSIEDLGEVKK
Chain of UniProt O60343 (O60343 whole entry, looked up): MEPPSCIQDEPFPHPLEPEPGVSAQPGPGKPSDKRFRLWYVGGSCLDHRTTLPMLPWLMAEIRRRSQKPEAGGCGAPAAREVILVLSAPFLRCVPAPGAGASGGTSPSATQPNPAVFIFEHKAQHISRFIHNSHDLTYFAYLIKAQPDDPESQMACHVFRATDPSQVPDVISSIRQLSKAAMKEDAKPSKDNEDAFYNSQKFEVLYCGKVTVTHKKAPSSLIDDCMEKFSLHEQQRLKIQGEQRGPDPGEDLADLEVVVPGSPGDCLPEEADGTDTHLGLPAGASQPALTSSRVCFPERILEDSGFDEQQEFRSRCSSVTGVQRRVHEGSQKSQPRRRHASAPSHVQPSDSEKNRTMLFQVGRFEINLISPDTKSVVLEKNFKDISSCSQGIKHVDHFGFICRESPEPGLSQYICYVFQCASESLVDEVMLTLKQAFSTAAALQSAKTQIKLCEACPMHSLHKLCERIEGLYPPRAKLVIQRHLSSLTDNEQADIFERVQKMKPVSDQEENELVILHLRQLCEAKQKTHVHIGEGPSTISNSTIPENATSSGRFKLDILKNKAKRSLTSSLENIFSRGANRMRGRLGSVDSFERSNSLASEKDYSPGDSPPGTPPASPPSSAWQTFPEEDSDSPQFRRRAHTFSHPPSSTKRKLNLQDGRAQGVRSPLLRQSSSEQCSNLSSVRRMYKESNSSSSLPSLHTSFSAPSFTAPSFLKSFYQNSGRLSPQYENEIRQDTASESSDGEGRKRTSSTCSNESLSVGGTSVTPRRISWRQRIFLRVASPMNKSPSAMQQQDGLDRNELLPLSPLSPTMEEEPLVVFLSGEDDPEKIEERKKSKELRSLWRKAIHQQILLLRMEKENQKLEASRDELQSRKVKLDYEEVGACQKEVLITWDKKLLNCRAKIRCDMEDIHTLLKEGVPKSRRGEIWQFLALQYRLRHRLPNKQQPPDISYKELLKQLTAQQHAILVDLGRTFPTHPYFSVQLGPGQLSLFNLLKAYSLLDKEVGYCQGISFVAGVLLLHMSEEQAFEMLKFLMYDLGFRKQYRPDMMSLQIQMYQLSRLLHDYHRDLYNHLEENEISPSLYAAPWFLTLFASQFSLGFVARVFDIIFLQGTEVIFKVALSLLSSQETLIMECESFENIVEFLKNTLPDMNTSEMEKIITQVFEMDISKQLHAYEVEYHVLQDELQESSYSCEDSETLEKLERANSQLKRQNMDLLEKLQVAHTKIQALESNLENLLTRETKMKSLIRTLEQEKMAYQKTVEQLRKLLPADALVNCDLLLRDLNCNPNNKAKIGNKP

| Target | log2 ratio of iodoacetamide-alkyne labeling |
| --- | --- |
| DVL2 C412 (UniProt O14641) | 0.134 |
| HEXIM1 C18 (UniProt O94992) | 0.398 |
| PSMD11 C289 (UniProt O00231) | 0.253 |
| PRPF6 C698 (UniProt O94906) | 0.0824 |
| UniProt O75153_C1196 | 0.492 |
| NVL C550 (UniProt O15381) | -0.302 |
| POLRMT C119 (UniProt O00411) | 1.22 (active) |
| HTATSF1 C471 (UniProt O43719) | 1.14 (active) |
| SIVA1 C6 (UniProt O15304) | 1.88 (active) |
| OFD1 C581 (UniProt O75665) | 0.478 |
| TBC1D4 C6 (UniProt O60343) | 0.373 |
| PJA2 C224 (UniProt O43164) | 0.22 |
| NVL C192 (UniProt O15381) | 0.306 |
| UniProt O14628_C178 | 1.09 (active) |
| EPB41L2 C424 (UniProt O43491) | 0.17 |
| PRKRA C106 (UniProt O75569) | 1.07 (active) |
| DENR C13 (UniProt O43583) | 0.235 |
| DDX3X C128 (UniProt O00571) | 0.406 |
| KATNA1 C491 (UniProt O75449) | 0.112 |
| HEXIM1 C84 (UniProt O94992) | 1.3 (active) |

| Target | log2 ratio of iodoacetamide-alkyne labeling |
| --- | --- |
| FLNB C2556 (UniProt O75369) | 0.079 |
| NMT2 C104 (UniProt O60551) | 0.453 |
| PRPF4 C237 (UniProt O43172) | 1.42 (active) |
| SART1 C645 (UniProt O43290) | 0.0232 |
| IDH3B C233 (UniProt O43837) | 0.394 |
| WASL C431 (UniProt O00401) | 1.06 (active) |
| A0AVT1_C347 | 2.27 (active) |
| DNM1L C367 (UniProt O00429) | 0.986 |
| NVL C391 (UniProt O15381) | 0.0922 |
| FLNB C455 (UniProt O75369) | 1.24 (active) |
| DNM1L C446 (UniProt O00429) | 0.102 |
| UniProt O43303_C535 | 0.837 |
| UniProt O95071_C2267 | 0.736 |
| SF3B1 C1059 (UniProt O75533) | 0.247 |
| EIF5B C853 (UniProt O60841) | 1 (active) |
| O15320_C147 (UniProt Q96PC5+O15320) | -0.197 |
| UniProt O75153_C88 | 0.201 |
| HEXIM1 C79 (UniProt O94992) | 1.3 (active) |
| ANKRD17 C210 (UniProt O75179) | 0.398 |
